Experimental data as given in PubChem BioAssay (Tox21).
Where “and” joins values, the source holds several entries; their conditions need not be identical. Equal entries are not always repeated. Results filed as inconclusive are left out. Where a call stands in place of a potency, no number is given. Calls of active or inactive are those of the source. Unless noted, calls come from the whole dose curve; as a rule, active = well fitted curve in the direction sought with a large enough effect in the repeat runs; inconclusive = weak or mixed curves; inactive = no such curve, though single readings can be large; an effect the other way counts as inactive or inconclusive.

What was measured:
[1] = A CellTox Green Cytotoxicity Assay to monitor cytotoxicity in HEK293 cells - 32 hour (AID 1224881); note: nearly all actives have a fitted effect of over 40% in size
In short: (§1)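 Each value comes from one timepoint of a single continuous run in which HEK293 cells with CellTox Green were exposed to compound for up to 40 h at 37 C, dye fluorescence rising with cell death.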

[2] = A CellTox Green Cytotoxicity Assay to monitor cytotoxicity in HepG2 cells - 0 hour (AID 1224882); note: nearly all actives have a fitted effect of over 35% in size
In short: (§2)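 Continuous culture of HepG2 cells with a membrane-impermeant DNA dye; rising fluorescence marks dead cells. Compound exposure lasted up to 40 h at 37 C, with reads every 8 h from 0 h.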

[3] = A CellTox Green Cytotoxicity Assay to monitor cytotoxicity in HepG2 cells - 32 hour (AID 1224883); note: nearly all actives have a fitted effect of over 50% in size
In short: as §2

[4] = A CellTox Green Cytotoxicity Assay to monitor cytotoxicity in HEK293 cells - 8 hour (AID 1224884); note: nearly all actives have a fitted effect of over 35% in size
In short: as §1

[5] = qHTS RealTime-Glo MT Cell Viability Assay in HepG2 cells - 16 hour (AID 1224885); note: nearly all actives have a fitted effect of over 50% in size
In short: (§3)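 HepG2 cells (600/well) were dispensed with RealTime-Glo reagents, incubated 5 h at 37 °C, then treated with compounds in DMSO for up to 40 h. Nonlytic NanoLuc luminescence reflecting viable cells was read at each stated time point.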

[6] = qHTS RealTime-Glo MT Cell Viability Assay in HEK293 cells - 24 hour (AID 1224886); note: top concentration of the series differs between compounds; nearly all actives have a fitted effect of over 50% in size
In short: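 HEK293 cells seeded with NanoLuc/prosubstrate reagent, rested 5 h at 37 C, then dosed and kept at 37 C up to 40 h. Nonlytic real-time luminescence from viable cells read at 0, 8, 16, 24, 32 and 40 h.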

[7] = qHTS RealTime-Glo MT Cell Viability Assay in HEK293 cells - 8 hour (AID 1224887); note: top concentration of the series differs between compounds; nearly all actives have a fitted effect of over 50% in size
In short: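 qHTS format; HEK293 cells with NanoLuc/prosubstrate reagent, 37 C/5% CO2 for 5 h pre-dosing; compounds 23 nL in DMSO; luminescence at each time point reflects viable cells.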

[8] = A CellTox Green Cytotoxicity Assay to monitor cytotoxicity in HEK293 cells - 16 hour (AID 1224888); note: nearly all actives have a fitted effect of over 35% in size
In short: as §1

[9] = qHTS RealTime-Glo MT Cell Viability Assay in HepG2 cells - 0 hour (AID 1224889); note: nearly all actives have a fitted effect of over 50% in size
In short: as §3

[10] = A CellTox Green Cytotoxicity Assay to monitor cytotoxicity in HepG2 cells - 8 hour (AID 1224890); note: nearly all actives have a fitted effect of over 45% in size
In short: as §2

[11] = qHTS assay to identify small molecule antagonists of the estrogen receptor alpha (ER-alpha) signaling pathway using the BG1 cell line in the presence of 0.1 nM 17-beta-estradiol - cell viability counter screen (AID 1259241); note: nearly all actives have a fitted effect of over 40% in size; note: potency is the fitted concentration of half-maximal effect
In short: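 CellTiter-Fluor read (30 min, 37C) on ER-alpha/ERE-luc VM7Luc4E2 cells; 22 hr compound treatment; agonist 0.1 nM E2 final; same-well multiplex.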

[12] = qHTS assay to identify small molecule antagonists of the androgen receptor (AR) signaling pathway using the MDA cell line in the presence of 0.5 nM R1881 - cell viability counter screen (AID 1259242); note: nearly all actives have a fitted effect of over 45% in size; note: potency is the fitted concentration of half-maximal effect
In short: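 Fluorescence from CellTiter-Fluor, which reports protease activity of live cells, was read 30 min after reagent addition to MDA-kb2 cells that had been incubated 16 hr with compound and 0.5 nM R1881.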

[13] = qHTS assay to identify small molecule phospholipidosis (PLD) inducers (AID 1259344; active = well fitted curve in the direction sought with a large enough effect; an effect the other way counts as inactive or inconclusive)
In short: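 HepG2 cells, 900/well, treated with compound plus LipidTOX Red for 24 h at 37 C; amiodarone positive and DMSO negative controls. Fixed with paraformaldehyde/Hoechst, then high-content imaging scored LipidTOX pit count and integrated intensity per well and per cell.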

[14] = qHTS assay to identify small molecule HDAC inhibitors (AID 1259364); note: top concentration of the series differs between compounds; nearly all actives have a fitted effect of over 45% in size
In short: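 Endogenous HDAC class I/II activity was measured in wild-type HCT-116 cells by HDAC-Glo luminescence after 2 h compound treatment.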

[15] = qHTS assay to identify small molecule HDAC inhibitors - cell viability counter screen (AID 1259365)
In short: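 To flag cytotoxic hits, 1,500 wild-type HCT-116 cells per well, plated the day before, receive test compounds for 2hr at 37 C before CellTiter-Glo reagent and a luminescence read.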

[16] = qHTS assay to identify small molecule agonists of the sonic hedgehog signaling (Shh) pathway - cell viability counter screen (AID 1259366); note: nearly all actives have a fitted effect of over 50% in size; note: potency is the fitted concentration of half-maximal effect
In short: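 Fluorescence from CellTiter-Fluor reports live cells in this counter screen. NIH/3T3-derived Gli1-Luc reporter cells receive test compounds for 24hr at 37C; reagent goes in at 23hr.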

[17] = qHTS assay to identify small molecule antagonists of the sonic hedgehog signaling (Shh) pathway - cell viability counter screen (AID 1259367); note: nearly all actives have a fitted effect of over 55% in size; note: potency is the fitted concentration of half-maximal effect
In short: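 NIH/3T3-derived Gli1-Luc reporter cells, 2,000/well, plated 4 hr before compound addition, then stimulated with conditioned medium for 24 hr at 37C. Viability measured in the same wells by CellTiter-Fluor fluorescence, reagent added at 23 hr for 1 hr.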

[18] = qHTS assay to identify small molecule agonists of the sonic hedgehog signaling (Shh) pathway (AID 1259368; calls by dose curve;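 note: NIH/3T3-derived 3T3Gli1-Luc cells carrying a stable Gli1-driven firefly luciferase reporter; series mostly up to about 92 µM; nearly all actives have a fitted effect of over 15% in size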)
In short: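 Luminescent signal was taken as a measure of Gli1-controlled luciferase expression in stably transfected NIH/3T3-derived cells that had been treated for 24 hr with compounds delivered in DMSO.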

[19] = molecular target: Androgen receptor (Homo sapiens) (UniProt P10275); experiment: qHTS assay to identify small molecule antagonists of the androgen receptor (AR) signaling pathway using the MDA cell line in the presence of 0.5 nM R1881 (AID 1259243); note: nearly all actives have a fitted effect of over 50% in size
In short: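 Inhibition of R1881 (0.5 nM final) induced reporter signal was measured in human MDA-kb2 cells; note the MMTV promoter also responds to GR. Exposure lasted 16 hr at 37C.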

[20] = molecular target: Estrogen receptor (Homo sapiens) (UniProt P03372); experiment: qHTS assay to identify small molecule antagonists of the estrogen receptor alpha (ER-alpha) signaling pathway using the BG1 cell line in the presence of 0.1 nM 17-beta-estradiol (AID 1259244); note: nearly all actives have a fitted effect of over 50% in size
In short: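 Quantitative high-throughput screen in VM7Luc4E2 cells: compound plus 0.1 nM E2 (final), 22 h, 37C, 5% CO2; ONE-Glo added, 30 min room temperature, luminescence measured.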

Androgen receptor (Homo sapiens), sequence (P10275 whole entry, looked up): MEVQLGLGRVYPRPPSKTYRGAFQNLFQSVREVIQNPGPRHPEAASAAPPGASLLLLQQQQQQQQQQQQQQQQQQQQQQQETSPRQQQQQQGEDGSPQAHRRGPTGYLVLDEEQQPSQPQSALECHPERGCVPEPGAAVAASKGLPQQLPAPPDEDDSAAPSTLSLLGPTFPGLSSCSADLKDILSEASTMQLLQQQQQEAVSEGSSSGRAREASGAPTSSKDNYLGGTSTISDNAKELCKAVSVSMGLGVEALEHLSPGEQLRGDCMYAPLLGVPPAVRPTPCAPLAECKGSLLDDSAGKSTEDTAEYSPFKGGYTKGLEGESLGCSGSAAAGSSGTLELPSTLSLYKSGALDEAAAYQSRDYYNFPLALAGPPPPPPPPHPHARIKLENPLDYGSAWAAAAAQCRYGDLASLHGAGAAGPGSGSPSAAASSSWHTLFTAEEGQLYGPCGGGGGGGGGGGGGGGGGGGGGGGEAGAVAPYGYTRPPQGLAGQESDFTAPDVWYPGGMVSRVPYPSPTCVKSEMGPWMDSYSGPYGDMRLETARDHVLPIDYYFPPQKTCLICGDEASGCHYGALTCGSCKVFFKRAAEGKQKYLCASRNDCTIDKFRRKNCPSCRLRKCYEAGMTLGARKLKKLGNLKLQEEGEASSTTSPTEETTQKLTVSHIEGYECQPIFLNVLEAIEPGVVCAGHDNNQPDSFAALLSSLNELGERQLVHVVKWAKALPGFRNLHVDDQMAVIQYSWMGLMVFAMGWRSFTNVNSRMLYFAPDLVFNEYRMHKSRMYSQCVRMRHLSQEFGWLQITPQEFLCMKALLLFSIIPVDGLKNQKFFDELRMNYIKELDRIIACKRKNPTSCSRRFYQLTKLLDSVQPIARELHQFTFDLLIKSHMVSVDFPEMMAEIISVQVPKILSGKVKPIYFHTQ
Estrogen receptor (Homo sapiens), sequence (P03372 whole entry, looked up): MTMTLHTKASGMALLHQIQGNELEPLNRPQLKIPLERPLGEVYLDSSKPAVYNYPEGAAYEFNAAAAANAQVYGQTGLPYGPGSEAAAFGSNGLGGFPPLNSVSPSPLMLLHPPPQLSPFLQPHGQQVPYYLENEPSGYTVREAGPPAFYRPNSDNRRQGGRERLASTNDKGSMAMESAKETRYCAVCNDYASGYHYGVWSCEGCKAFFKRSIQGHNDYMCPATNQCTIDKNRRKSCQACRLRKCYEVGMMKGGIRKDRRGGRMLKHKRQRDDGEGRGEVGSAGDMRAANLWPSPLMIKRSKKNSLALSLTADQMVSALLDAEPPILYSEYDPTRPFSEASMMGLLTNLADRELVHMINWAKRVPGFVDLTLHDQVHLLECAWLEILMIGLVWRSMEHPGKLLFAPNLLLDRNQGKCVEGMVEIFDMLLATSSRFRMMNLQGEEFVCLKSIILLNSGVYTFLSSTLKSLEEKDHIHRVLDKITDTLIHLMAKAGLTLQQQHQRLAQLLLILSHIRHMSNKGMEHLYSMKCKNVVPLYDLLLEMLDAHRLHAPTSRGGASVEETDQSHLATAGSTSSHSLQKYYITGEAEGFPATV

Structure (SMILES)	Potency [1]	outcome [2]	Potency [3]	outcome [4]	Potency [5]	Potency [6]	Potency [7]	Potency [8]	Potency [9]	outcome [10]	Potency [11]	Potency [12]	outcome [13]	Potency [14]	outcome [15]	Potency [16]	Potency [17]	outcome [18]	Potency [19]	Potency [20]
NCCNCCN	inactive	inactive	inactive	inactive	inactive	inactive	inactive	inactive	inactive	inactive	inactive	inactive	inactive	inactive	inactive	inactive	inactive	inactive		
C=Cc1ccc(C)cc1	inactive	inactive	inactive	inactive	inactive	inactive	inactive	inactive	inactive	inactive	inactive	inactive		inactive	inactive	inactive	inactive	inactive		
COc1ccccc1OCC(O)CO (stereo unspecified)	inactive	inactive	inactive	inactive	inactive	inactive	inactive	inactive	inactive		inactive	inactive	inactive	inactive	inactive	inactive	inactive	inactive	inactive	
COc1ccc(C)cc1N	inactive	inactive	inactive	inactive	inactive	inactive	inactive	inactive	inactive		inactive	inactive		inactive	inactive	inactive	inactive	inactive	inactive	inactive
COc1ccc(OC)cc1	inactive	inactive	inactive	inactive	inactive	inactive	inactive	inactive	inactive	inactive	inactive	inactive		inactive	inactive	inactive	inactive	inactive		inactive
O=C(O)CCCCCCCCC(=O)O	inactive	inactive	inactive	inactive	inactive	inactive	inactive	inactive	inactive	inactive	inactive	inactive		inactive	inactive	inactive	inactive	inactive		
O=C(O)Cn1c(=O)n(Cc2ccc(Br)cc2F)c(=O)c2ccc(Cl)cc21	inactive	inactive	inactive	inactive				inactive	inactive	inactive	inactive	inactive		inactive	inactive	27.3 µM (active)	21.7 µM (active)	inactive	inactive	inactive
Nc1ccc(Cl)c(N)c1	inactive	inactive	inactive	inactive		inactive	inactive	inactive	inactive	inactive	inactive	inactive		inactive	inactive	inactive	inactive	inactive		inactive
CN1C(=O)CC[C@H]1c1cccnc1	inactive	inactive	inactive	inactive		inactive	inactive	inactive	inactive	inactive	inactive	inactive	inactive	inactive	inactive	inactive	inactive	inactive		
O=S(=O)(O)c1ccccc1	inactive	inactive	inactive	inactive		inactive	inactive	inactive	inactive		inactive	inactive		inactive	inactive	inactive	inactive	inactive		
O=S(=O)(O)c1ccc(N=Nc2c(O)ccc3cc(S(=O)(=O)O)ccc23)cc1	inactive	inactive	inactive	inactive	inactive	inactive		inactive	inactive	inactive	30.8 µM (active) and 27.3 µM (active)	54.7 µM (active) and 27.3 µM (active)		inactive	inactive	30.8 µM (active) and 30.6 µM (active)	27.4 µM (active) and 27.3 µM (active)	inactive		inactive
CCCCCCCCCCCC(=O)OC	inactive	inactive	inactive	inactive		inactive	inactive	inactive	inactive	inactive	inactive	inactive		inactive	inactive	inactive	inactive	inactive		inactive
Cc1ccc([N+](=O)[O-])cc1S(=O)(=O)O	inactive	inactive	inactive	inactive		inactive	inactive	inactive	inactive	inactive	inactive	inactive		inactive	inactive	inactive	inactive	inactive	inactive	inactive
COC(=O)CCCC(=O)OC	inactive	inactive	inactive	inactive	inactive	inactive	inactive	inactive	inactive		inactive	inactive		inactive	inactive	inactive	inactive	inactive		
CC1(C)CC(N)CC(C)(CN)C1 (stereo unspecified)	inactive	inactive	inactive	inactive		inactive	inactive	inactive	inactive		inactive	inactive		inactive	inactive	inactive	inactive	inactive		inactive
c1ccc(Oc2ccccc2)cc1	inactive	inactive	inactive	inactive		inactive	inactive	inactive	inactive		inactive	inactive		inactive	inactive	inactive	inactive	inactive		
N#Cc1ccccc1	inactive	inactive	inactive	inactive	inactive	inactive	inactive	inactive	inactive		inactive	inactive		inactive	inactive	inactive	inactive	inactive		
